Data from the supplement of paper PMC6805474.

Columns and labels:
[1] = tested on: Schistosoma mansoni schistosomula (LE); assay: XTT viability relative to DMSO control; higher = more viable (less active); conditions: 72 h; 10 µM
Protocol: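 XTT/PMS was then added for a further 24 h (72 h total) and A450 was read. % viability = (sample - heat-killed control)/(DMSO control - heat-killed control) x 100, from duplicate wells in two independent experiments.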

[2] = tested on: Schistosoma mansoni schistosomula (NMRI); assay: phenotypic severity score (0-4); higher = more antischistosomal effect, active = 2 or more; conditions: 10 µM
[3] = tested on: Schistosoma mansoni schistosomula (Liberian); assay: drug effect (1 - score/DMSO control score) (fraction); higher = more antischistosomal effect, active = 0.5 or more; extreme values may be limits of the assay; conditions: 10 µM
Summary of the method: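 Schistosomula of the Liberian strain of Schistosoma mansoni were mechanically transformed from cercariae, pre-incubated for at least 12 h, and placed at 50 per well in flat-bottom 96-well plates with Medium 199 containing 5% FCS. Compounds were tested in duplicate at 10 µM at 37 °C and 5% CO2, alongside wells holding 0.1% DMSO. Parasites were scored visually at 10× after 24, 48 and 72 h on a quarter-point scale running from 3 (normal) to 0 (dead). Drug effect came from the mean test-well score relative to the mean DMSO-well score, with negative values set to zero and plates accepted only when the DMSO wells averaged at least 2.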
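Throughout, for phenotypic severity score (0-4): visual microscopic scoring of shape, motility and density changes versus 0.5% DMSO solvent controls, one point per descriptor, degeneracy or death scored 4, mean of duplicate wells.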

Compound	XTT viability [1]	phenotypic severity score ([2]; 24 h)	phenotypic severity score ([2]; 48 h)	phenotypic severity score ([2]; 72 h)	drug effect ([3]; 24 h)	drug effect ([3]; 48 h)	drug effect ([3]; 72 h)
CNCCC(Oc1ccc(C(F)(F)F)cc1)c1ccccc1 (stereo not drawn)	20.4%	0 (inactive)	0 (inactive)	0 (inactive)	0.05 (inactive)	0.0811 (inactive)	0.333 (inactive)
Cc1nnc(NCc2cccc(Cl)c2)c2ccccc12	102%	0 (inactive)	0 (inactive)	0 (inactive)	< 0 (inactive)	0.25 (inactive)	0.127 (inactive)
CC(C)n1nc(-c2cc3c(Cl)cccc3[nH]2)c2c(N)ncnc21	54.3%	4 (active)	4 (active)	4 (active)	0.55 (active)	0.667 (active)	1 (active)
CC(C)(C)OC(=O)N1CCC(Cn2nc(-c3cnc4ccccc4c3)c3c(N)ncnc32)CC1	125%	1 (inactive)	4 (active)	4 (active)	0.405 (inactive)	0.444 (inactive)	0.688 (active)
CC(=O)NC[C@H]1CN(c2ccc(N3CCSCC3)c(F)c2)C(=O)O1	145%	0 (inactive)	0 (inactive)	0 (inactive)	0.136 (inactive)	0.2 (inactive)	0.236 (inactive)
C[C@H]1COc2c(N3CCN(C)CC3)c(F)cc3c(=O)c(C(=O)O)cn1c23	67.9%	0 (inactive)	0 (inactive)	0 (inactive)	0.0455 (inactive)	0.05 (inactive)	0.0526 (inactive)
CCC(Sc1nc2ccccc2o1)C(=O)Nc1nnc(C)s1 (stereo not drawn)	82.8%	0 (inactive)	0 (inactive)	0 (inactive)	0.1 (inactive)	0.111 (inactive)	0.312 (inactive)
CCC(Sc1nc2ccccc2o1)C(=O)Nc1nccs1 (stereo not drawn)	7.06%	2 (active)	4 (active)	4 (active)	0.182 (inactive)	1 (active)	1 (active)
Cc1cc(Nc2ccncc2)n2nc(C)c(-c3ccccc3Cl)c2n1	64.9%	0 (inactive)	0 (inactive)	0 (inactive)	0.1 (inactive)	0.135 (inactive)	0.167 (inactive)
Cc1cc(OCC(=O)Nc2ccc(C(C)C)cc2)n(C)c(=O)c1C#N	82.3%	0 (inactive)	0 (inactive)	0 (inactive)	0.1 (inactive)	0.0556 (inactive)	< 0 (inactive)
CC(C)C(C(=O)Nc1ccc(S(=O)(=O)N(C)C)cc1)c1ccc(Cl)cc1 (stereo not drawn)	29.5%	2 (active)	4 (active)	4 (active)	0.955 (active)	0.85 (active)	1 (active)
CN1CCC(NCc2cccc(-c3ccc(S(=O)(=O)NCc4ccccc4)cc3)c2)CC1	19.2%	0 (inactive)	2 (active)	4 (active)	0.6 (active)	0.784 (active)	0.939 (active)
CC[C@H](CO)NCCN[C@H](CC)CO	78.3%	0 (inactive)	0 (inactive)	0 (inactive)	0.15 (inactive)	0.135 (inactive)	0.278 (inactive)
CC(=O)Oc1ccccc1C(=O)Nc1ncc([N+](=O)[O-])s1	102%	2 (active)	4 (active)	4 (active)	0.2 (inactive)	0.297 (inactive)	0.556 (active)
Cc1cc2ccccc2n1CC(=O)N1CC(C(=O)N2CCCCC2)Oc2ccccc21 (stereo not drawn)	71.5%	0 (inactive)	1 (inactive)	0 (inactive)	0.05 (inactive)	0.027 (inactive)	0.111 (inactive)
Cc1ccc2oc(-c3cc(NC(=O)Cc4ccccc4)ccc3Cl)nc2c1	109%	1 (inactive)	0 (inactive)	0 (inactive)	0.227 (inactive)	0.25 (inactive)	0.236 (inactive)
c1ccc(Oc2ccc(-c3cc(CN4CCOCC4)[nH]n3)cc2)cc1	85.9%	0 (inactive)	0 (inactive)	0 (inactive)	0.0455 (inactive)	0.05 (inactive)	0.158 (inactive)
O=C(Nc1cccnc1)c1c(O)c2cccc3c2n(c1=O)CC3	118%	0 (inactive)	0 (inactive)	0 (inactive)	0.182 (inactive)	0.2 (inactive)	0.0727 (inactive)
Cc1ccc(NC(=O)c2cc(S(=O)(=O)NC(C)(C)C)ccc2C)nc1	90.2%	0 (inactive)	0 (inactive)	0 (inactive)	0.2 (inactive)	0.222 (inactive)	0.375 (inactive)
